Peg3 prom inh-1: reduces Peg3 promoter-driven luciferase expression in HeLa; HeLa PEG-Prom luciferase reporter, luminescence, overnight; inhibition, % at 20 µM; 360,000 compounds, 1.7% hits;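 active means inhibition of at least 50% at 20 µM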
EBV LMP1 NFkB: Epstein-Barr LMP1 NF-kappaB reporter inhibition | AID 504558 | inhibition, % at 12.5 µM | LMP1-induced NF-kappaB luciferase reporter cells, luminescence | 350,000 compounds, 0.69% hits; in the data active means inhibition above about 41%;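 further: 0% = neutral control wells and 100% = reference inhibitor control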
PAX8 inh HTS: lowers PAX8-driven luciferase in RMG-I cells | RMG-I TPO-luciferase reporter, SteadyGlo, 24 h | 360,000 compounds, 1.2% hits | inhibition, % at 12.6 µM;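 active means mean replicate inhibition at least 60% with every replicate also reaching 60%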;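 further: luciferase light reporting Pax8 driven TPO promoter activity; plate controls were median of neutral control wells for no effect and mitoxantrone controls for full effect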
TRPM1 prom inh: reduces MITF-dependent TRPM1 promoter luciferase signal | SK-MEL-5 TRPM1 promoter luciferase, 24 h | inhibition, % at 12.5 µM | 330,000 compounds, 0.83% hits;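 active means mean inhibition across replicates of 60% or more, whatever share of single replicates reaches that level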
Shn3 inh set2: Schnurri-3 reporter inhibition in Clone20 osteoblasts | Clone20 osteoblast Shn3 3'UTR firefly luciferase, 24 h | inhibition, % at 12.5 µM | 360,000 compounds, 0.52% hits;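 active means mean inhibition of at least 75% with every replicate also reaching 75%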;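 further: 0% = median of neutral control wells and 100% = pilot-screen positive control compound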
HIF-2a block: HIF-2a inhibition; 786-0 RCC cells HIF-2a reporter, luciferase luminescence, overnight; inhibition, % at 18.8 µM; 360,000 compounds, 0.72% hits; AID 624352;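 active means inhibition of the luminescence signal of 40% or more relative to plate controls, in a single-dose primary screen at 18.75 µM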
Peg3 prom inh-2: confirmation of Peg3 promoter inhibitors. shares compounds with Peg3 prom inh-1. HeLa PEG-Prom luciferase reporter, luminescence, overnight. inhibition, % at 20 µM. 1,300 compounds, 84% hits;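 active means at 20 µM dose, 40% or more inhibition averaged across four replicates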
Mdm2-MdmX confirm: confirmation of inhibitors of human Mdm2/MdmX interaction, set 2 | inhibition, % at 8 µM | SaOS-2 split-luciferase Mdm2/MdmX complementation, luminescence | 740 compounds, 99% hits | shares compounds with HIF-2a block;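 active means mean inhibition of the luminescence signal across two replicates at or above 26 percent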
HIF-2a conf: HIF-2a inhibition, single concentration confirmation; shares compounds with HIF-2a block; 786-0 RCC cells, HIF-2a luciferase reporter luminescence, overnight; inhibition, % at 18.8 µM; 1,800 compounds, 56% hits;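 active means mean inhibition across four replicates of at least 40 percent at the single tested concentration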
HIF-1a counter: counter-screen for HIF-2a inhibitors: HIF-1a inhibition in MiaPaCa-2 cells. 1,800 compounds, 72% hits. AID 651589. MiaPaCa-2 HIF-1a luciferase reporter, desferoxamine, overnight. inhibition, % at 18.8 µM. shares compounds with HIF-2a block;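 active means mean inhibition of the reporter signal across four replicates at the single tested dose of 50% or more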
Numbers without * were called inactive; nt = no result shown. Shown are actives, neighbours in structure and some others; about 2.8% of the full set was active somewhere.

SMILES	Peg3 prom inh-1	EBV LMP1 NFkB	PAX8 inh HTS	TRPM1 prom inh	Shn3 inh set2	HIF-2a block	Peg3 prom inh-2	HIF-2a conf	HIF-1a counter	others
CC(=O)c1cccc(NC(=O)COC(=O)c2ccc(S(C)(=O)=O)c([N+](=O)[O-])c2)c1	8.0	-47.7	21.4	4.7	27.1	14.4	nt	nt	nt
CCOc1cccc2sc(N(CCCN(C)C)C(=O)c3ccc(S(=O)(=O)N4CCc5ccccc5C4)cc3)nc12	39.2	2.6	-28.7	22.7	-15.4	-0.7	nt	nt	nt
O=C(C[C@@H]1C=C[C@H](NC(=O)Nc2cccc(F)c2)[C@H](CO)O1)NCC1CC1	nt	nt	22.6	nt	nt	nt	nt	nt	nt
CC(CCc1ccccc1)NC(=O)COC(=O)c1ccc(S(C)(=O)=O)c([N+](=O)[O-])c1 (stereo not given)	102.2*	-0.8	-11.7	-8.7	96.7*	50.5*	97.0*	38.0	96.8*	Mdm2-MdmX confirm=102.5*
O=C(O)c1cccc(COc2ccccc2Cl)c1	92.1*	74.4*	nt	91.9*	88.7*	77.1*	82.2*	92.6*	36.2	Mdm2-MdmX confirm=78.0*
COc1ccc(/C=C/c2c([N+](=O)[O-])c(=O)n(C)c(=O)n2C)cc1OC	0.1	-0.7	nt	0.9	-29.7	11.8	nt	nt	nt
C(=Cc1cnc2ccccc2n1)c1ccc2c(c1)OCO2	69.3*	80.0*	96.6*	nt	86.3*	59.3*	84.6*	91.9*	99.3*
O=[N+]([O-])c1ccccc1Nc1c2ccccc2nc2ccccc12	16.2	11.9	11.8	4.6	42.2	20.2	nt	nt	nt
N/C(=N\OC(=O)c1ccc([N+](=O)[O-])cc1Cl)c1ccccn1	50.0*	55.6*	67.8*	55.9	16.6	40.7*	21.3	28.1	61.6*
CS(=O)(=O)Nc1cccc(NC(=O)C2Cc3c(-c4cccc(F)c4)ccnc3O2)c1 (stereo not given)	66.2*	nt	54.8	nt	67.2	51.0*	64.3*	34.2	88.7*
Cc1ccc2nc(NC(=O)CSCC(=O)OCC(=O)c3ccccc3)sc2c1	53.4*	19.5	24.7	52.7	31.3	70.6*	71.1*	75.1*	74.4*
O=C(N/N=C/c1sc(N2CCOCC2)nc1-c1ccccc1)c1cccc(S(=O)(=O)N2CCCC2)c1	65.7*	11.3	73.8*	52.3	89.9*	32.3	65.7*	nt	nt	Mdm2-MdmX confirm=80.0*
CC(Sc1n[nH]c(N)n1)C(=O)C12CC3CC(CC(C3)C1)C2 (stereo not given)	-11.1	4.4	nt	-0.8	-2.2	7.2	nt	nt	nt
COc1ccc(NC(=S)N(CCCN2CCC(C)CC2)Cc2cccs2)cc1Cl	-0.6	-2.7	-14.0	-13.2	7.8	4.9	nt	nt	nt
NNC(=S)Nc1ccc(Cl)cc1	6.2	-1.4	1.2	10.9	21.3	11.8	nt	nt	nt
NC(c1ccccc1)c1csc(NC(=O)NCCc2ccccc2)n1 (stereo not given)	10.1	nt	2.4	nt	-1.2	-1.7	nt	nt	nt
O=c1c2ccccc2sc2ccc(C#CC3(O)CCCCC3)cc12	78.6*	81.2*	68.8*	93.2*	88.7*	86.7*	92.4*	93.8*	103.5*
CCOC(=O)Cc1csc(NC(=S)NC(=O)c2ccc(Cl)cc2)n1	51.4*	5.0	nt	11.4	20.5	94.8*	70.0*	97.8*	96.9*
CSc1nnc(NC(=O)c2ccco2)s1	-27.6	-3.6	-45.8	-17.1	-46.9	-70.2	nt	nt	nt
O=c1c2ccccc2oc2cc(C#CC3(O)CCCCC3)ccc12	60.2*	10.6	7.3	49.2	41.6	44.1*	58.6*	73.3*	97.3*
Cn1ccnc1/C(=N\NC(=O)c1ccccc1)c1cccc([N+](=O)[O-])c1	0.5	6.5	-5.8	-11.7	3.9	-4.0	nt	nt	nt
